Records with an inconclusive call do not appear. Active and inactive are the calls of the source. Rule for the calls: active = hit-call score of the fitted dose curve at least 0.9, where 1 is the maximum; inconclusive = response in the unintended direction; inactive = score below 0.9.
Target: Retinoic acid receptor RXR-alpha (Homo sapiens) (UniProt P19793)
Test: OT_NURR1_NURR1RXRa_0480: Odyssey Thera (OT) 8-hour HEK293T Protein Complementation Assay for Nurr1/retinoid X receptor (RXR) (AID 2283385)
Experimental: OT_NURR1_NURR1RXRa_0480 is a cell-based assay that uses HEK293T, a human kidney cell line, with measurements taken at 8 hours after chemical dosing in a 384-well plate.OT_NURR1_NURR1RXRa_0480 is one of one assay component(s) measured or calculated from the OT_NURR1_NURR1RXRa_0480 assay. It is designed to make measurements of protein fragment complementation, a form of binding reporter, as detected with fluorescence intensity signals by Protein-fragment Complementation technology.Data from the assay component OT_NURR1_NURR1RXRa_0480 was analyzed into 1 assay endpoint. This assay endpoint, OT_NURR1_NURR1RXRa_0480, was analyzed in the positive analysis fitting direction relative to DMSO as the negative control and baseline of activity. Using a type of binding reporter, measures of receptor for gain-of-signal activity can be used to understand the binding at the pathway-level as they relate to the gene RXRA. Furthermore, this assay endpoint can be referred to as a primary readout, because the performed assay has only produced 1 assay endpoint. To generalize the intended target to other relatable targets, this assay endpoint is annotated to the nuclear receptor intended target family, where the subfamily is non-steroidal.
Protein-fragment complementation assay, or PCA, is a method for the identification and quantification of protein-protein interactions. In the PCA, the proteins of interest ("bait" and "prey") are each covalently linked to fragments of a third protein (e.g. DHFR, which acts as a "reporter"). Interaction between the bait and the prey proteins brings the fragments of the reporter protein in close proximity to allow them to form a functional reporter protein whose activity can be measured.

Chain of Retinoic acid receptor RXR-alpha (Homo sapiens) (P19793 whole entry, looked up): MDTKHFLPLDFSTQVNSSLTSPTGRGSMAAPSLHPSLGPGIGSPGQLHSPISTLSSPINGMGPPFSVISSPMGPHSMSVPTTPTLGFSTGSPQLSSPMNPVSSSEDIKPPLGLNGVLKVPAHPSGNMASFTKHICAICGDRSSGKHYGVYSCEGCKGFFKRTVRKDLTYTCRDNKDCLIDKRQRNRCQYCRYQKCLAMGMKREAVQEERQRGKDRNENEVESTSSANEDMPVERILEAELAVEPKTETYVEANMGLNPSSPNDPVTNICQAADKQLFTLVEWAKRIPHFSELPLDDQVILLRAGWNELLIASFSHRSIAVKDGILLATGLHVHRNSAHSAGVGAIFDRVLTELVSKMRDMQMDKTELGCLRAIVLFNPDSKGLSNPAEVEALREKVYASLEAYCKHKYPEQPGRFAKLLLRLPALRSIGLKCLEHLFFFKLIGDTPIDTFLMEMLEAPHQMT

| SMILES | outcome | AC50 |
| --- | --- | --- |
| CCCCCCOC(=O)c1ccccc1O | inactive | – |
| CCCCCCC(C)OC(=O)CCCCC(=O)OC(C)CCCCCC (stereo unspecified) | inactive | – |
| CNC(=S)NC | inactive | – |
| CC/C=C\CCOC(C)=O | inactive | – |
| OC[C@@H](O)[C@@H](O)[C@H](O)[C@@H](O)CO | inactive | – |
| C1COCCN1 | inactive | – |
| O=S(=O)(O)c1ccc2ccccc2c1 | inactive | – |
| CCN(Cc1cccc(S(=O)(=O)O)c1)c1ccc(C(=C2C=CC(=[N+](CC)Cc3cccc(S(=O)(=O)O)c3)C=C2)c2ccc(O)cc2S(=O)(=O)[O-])cc1 | inactive | – |
| C(=C(c1ccccc1)c1ccccc1)c1ccccc1 | – | 90.2 µM (active) |
| CCCCC(CC)COP(=O)(O)OCC(CC)CCCC (stereo unspecified) | inactive | – |
| COC(=O)C1CCC(C(=O)OC)CC1 (stereo unspecified) | inactive | – |
| CCCCCCOC(=O)c1ccccc1 | inactive | – |
| CC(CCl)OP(=O)(OC(C)CCl)OC(C)CCl (stereo unspecified) | inactive | – |
| CCCCOc1ccc(N)cc1 | inactive | – |
| C#C[C@]1(O)CC[C@H]2[C@@H]3CCc4cc(OC)ccc4[C@H]3CC[C@@]21C | inactive | – |
| c1ccc(B(c2ccccc2)c2ccccc2)cc1 | inactive | – |
